# Test results as given in the supplement of paper PMC7261846.
# Where a name gives a salt, the structure may show the parent alone. ± gives the uncertainty stated by the source.
# System: Candida albicans SNY425 biofilm
# Assay: biofilm OD600 with compound plus antifungal (OD600 (absorbance)); higher = more biofilm remaining
# [1] = assay detail: disruption of 24-h mature biofilm (compound + antifungal for a second 24 h)
# [2] = assay detail: sustained inhibition (compound + antifungal during 90-min adherence and 24-h growth)
Structure (SMILES),biofilm OD600 [1],biofilm OD600 [2]
CC(C)C[C@H](NC(=O)[C@@H](O)[C@H](N)Cc1ccccc1)C(=O)O [Bestatin·HCl] + CC[C@H](C)C[C@H](C)CCCCCCCCC(=O)N[C@H]1C[C@@H](O)[C@@H](NCCN)NC(=O)[C@@H]2[C@@H](O)CCN2C(=O)[C@H]([C@H](O)CCN)NC(=O)[C@H]([C@H](O)[C@@H](O)c2ccc(O)cc2)NC(=O)[C@@H]2C[C@@H](O)CN2C(=O)[C@H]([C@@H](C)O)NC1=O [caspofungin] (first compound 12.5 µM),0.283 ± 0.013,0.187 ± 0.0098
O=C(O[C@@H]1Cc2c(O)cc(O)cc2O[C@@H]1c1cc(O)c(O)c(O)c1)c1cc(O)c(O)c(O)c1 [Epigallocatechin gallate] + OC(Cn1cncn1)(Cn1cncn1)c1ccc(F)cc1F [fluconazole] (first compound 12.5 µM),0.262 ± 0.011,0.164 ± 0.01
CSCCC(C=O)NC(=O)C(CC(C)C)NC(=O)[C@H](CC(C)C)NC(C)=O (stereo partly drawn) [Calpain Inhibitor II (ALLM)] + OC(Cn1cncn1)(Cn1cncn1)c1ccc(F)cc1F [fluconazole] (first compound 12.5 µM),0.239 ± 0.0058,0.146 ± 0.0052
CC(C)CCNC(=O)[C@H](CC(C)C)NC(=O)[C@H]1O[C@@H]1C(=O)O + CC[C@H](C)C[C@H](C)CCCCCCCCC(=O)N[C@H]1C[C@@H](O)[C@@H](NCCN)NC(=O)[C@@H]2[C@@H](O)CCN2C(=O)[C@H]([C@H](O)CCN)NC(=O)[C@H]([C@H](O)[C@@H](O)c2ccc(O)cc2)NC(=O)[C@@H]2C[C@@H](O)CN2C(=O)[C@H]([C@@H](C)O)NC1=O [caspofungin] (first compound 12.5 µM),0.268 ± 0.0056,0.17 ± 0.01
NC(N)=NCCC[C@H](NC(=O)[C@@H]1CCCN1C(=O)[C@H](N)Cc1ccccc1)C(=O)CCl + CC[C@H](C)C[C@H](C)CCCCCCCCC(=O)N[C@H]1C[C@@H](O)[C@@H](NCCN)NC(=O)[C@@H]2[C@@H](O)CCN2C(=O)[C@H]([C@H](O)CCN)NC(=O)[C@H]([C@H](O)[C@@H](O)c2ccc(O)cc2)NC(=O)[C@@H]2C[C@@H](O)CN2C(=O)[C@H]([C@@H](C)O)NC1=O [caspofungin] (first compound 12.5 µM),0.274 ± 0.0098,0.189 ± 0.011
O=C1Nc2ccc([N+](=O)[O-])cc2C1=O [5-Nitroisatin] + CC[C@H](C)C[C@H](C)CCCCCCCCC(=O)N[C@H]1C[C@@H](O)[C@@H](NCCN)NC(=O)[C@@H]2[C@@H](O)CCN2C(=O)[C@H]([C@H](O)CCN)NC(=O)[C@H]([C@H](O)[C@@H](O)c2ccc(O)cc2)NC(=O)[C@@H]2C[C@@H](O)CN2C(=O)[C@H]([C@@H](C)O)NC1=O [caspofungin] (first compound 12.5 µM),0.255 ± 0.0081,0.156 ± 0.013
CNC(=O)[C@H](Cc1c[nH]c2ccccc12)NC(=O)[C@@H](CC(=O)NO)CC(C)C + CC[C@H](C)C[C@H](C)CCCCCCCCC(=O)N[C@H]1C[C@@H](O)[C@@H](NCCN)NC(=O)[C@@H]2[C@@H](O)CCN2C(=O)[C@H]([C@H](O)CCN)NC(=O)[C@H]([C@H](O)[C@@H](O)c2ccc(O)cc2)NC(=O)[C@@H]2C[C@@H](O)CN2C(=O)[C@H]([C@@H](C)O)NC1=O [caspofungin] (first compound 12.5 µM),0.278 ± 0.01,0.187 ± 0.0076
C[C@H](CS)C(=O)N1CCC[C@H]1C(=O)O [Captopril] + CC[C@H](C)C[C@H](C)CCCCCCCCC(=O)N[C@H]1C[C@@H](O)[C@@H](NCCN)NC(=O)[C@@H]2[C@@H](O)CCN2C(=O)[C@H]([C@H](O)CCN)NC(=O)[C@H]([C@H](O)[C@@H](O)c2ccc(O)cc2)NC(=O)[C@@H]2C[C@@H](O)CN2C(=O)[C@H]([C@@H](C)O)NC1=O [caspofungin] (first compound 12.5 µM),0.286 ± 0.011,0.198 ± 0.0082
Cc1ccc(S(=O)(=O)N[C@@H](Cc2ccccc2)C(=O)CCl)cc1 + C[C@@H]1[C@H](O)[C@@H](C)/C=C/C=C/C=C/C=C/C=C/C=C/C=C/[C@H](O[C@@H]2O[C@H](C)[C@@H](O)[C@H](N)[C@@H]2O)C[C@@H]2O[C@](O)(C[C@@H](O)C[C@@H](O)[C@H](O)CC[C@@H](O)C[C@@H](O)CC(=O)O[C@H]1C)C[C@H](O)[C@H]2C(=O)O [amphotericin B] (first compound 4 µM),0.25 ± 0.011,0.158 ± 0.0081
